# Assay outcomes deposited in PubChem by National Center for Advancing Translational Sciences (NCATS).
# Cruzain Triton = blocks cruzain activity in presence of Triton detergent. purified cruzain, Z-FR-AMC fluorescence, 0.01% Triton. Potency, µM, without a hit: max response, negative = inhibition, hits mostly inhibitors. 200,000 tested, 0.43% active. AID 1478. P25779;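 further: plate controls were neutral wells for no effect and buffer without enzyme for full effect; nearly all actives have a fitted effect of over 40% in size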
# Target sequence (P25779 123-467 limits assumed): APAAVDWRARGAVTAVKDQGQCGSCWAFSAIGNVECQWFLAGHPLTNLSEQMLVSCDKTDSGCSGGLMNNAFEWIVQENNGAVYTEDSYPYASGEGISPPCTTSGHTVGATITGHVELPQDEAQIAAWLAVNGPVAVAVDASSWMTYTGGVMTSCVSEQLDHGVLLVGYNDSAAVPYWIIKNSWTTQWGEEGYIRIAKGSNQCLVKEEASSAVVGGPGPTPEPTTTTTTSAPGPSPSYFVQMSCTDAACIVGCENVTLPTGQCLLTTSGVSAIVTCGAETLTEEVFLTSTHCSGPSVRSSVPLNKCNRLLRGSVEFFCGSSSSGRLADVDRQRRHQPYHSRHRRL
#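 Detergent-containing run (0.01% Triton X-100) in acetate buffer pH 5.5 with 5 mM DTT: enzyme at 1.5 nM final, 15 min compound preincubation at room temperature, then 2 uM Z-FR-AMC substrate. Activity taken as 60 s fluorescence increase at 360/450 nm.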
# Cruzain inh noDet = blocks cruzain activity in detergent-free assay; P25779; purified cruzain, Z-FR-AMC fluorescence, no detergent; Potency, µM, without a hit: max response, negative = inhibition, hits mostly inhibitors; 200,000 tested, 2.3% active; AID 1476;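 further: plate controls were enzyme without inhibitor for no effect and buffer without enzyme for full effect; nearly all actives have a fitted effect of over 40% in size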
#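 Detergent-free condition (0.00005% Triton X-100) in acetate buffer pH 5.5 with DTT. 1.5 nM enzyme and compound were pre-mixed 15 min, then 2 uM Z-FR-AMC substrate added; reaction progress from fluorescence change between first and third reads (60 s).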
# The depositor's hits bear a star; ? = inconclusive. Hits are enriched below; roughly 2.5% of the tested compounds scored in any of these assays. The call rests on the fitted dose curve; in most records, active means well fitted curve in the direction sought with a large enough effect; inconclusive means small, poorly fitted or top-dose-only effect, or another doubt; inactive means no such curve, though single readings can be large; an effect the other way counts as inactive or inconclusive. Potency means the concentration at half of the fitted maximal effect.
SMILES,Cruzain Triton,Cruzain inh noDet
COc1ccc(NC(=O)COC(=O)/C=C/C(=O)OCC(=O)Nc2ccc(OC)c(Cl)c2)cc1Cl,-19.7%,25.1µM*
Cc1cccc(C)c1Nc1nnc(SCC(=O)Nc2cc(S(=O)(=O)N3CCCCC3)ccc2Cl)s1,-2.7%,12.6µM*
CC(Sc1nnc(NCc2ccccc2)s1)C(=O)Nc1ccc2c(c1)C(=O)c1ccccc1C2=O (stereo unspecified),-9.1%,31.6µM*
c1ccc(Nc2ncnc3sc4c(c23)CCC4)cc1,-5.2%,-6.9%
COc1ccccc1-c1nc2n(n1)C(c1ccccc1Cl)C(C(=O)Nc1cccnc1)=C(C)N2 (stereo unspecified),-2.9%,-14.5%
CC1=C(c2ccc(C)c(C)c2)S(=O)(=O)N(Cc2ccc(C(=O)NC(C)c3ccccc3)cc2)C1=O (stereo unspecified),-4.1%,4.2%
C[C@@H]1[C@H](C)CC[C@@]2(C(=O)O[C@H]3O[C@@H](CO[C@H]4O[C@@H](CO)[C@@H](O[C@H]5O[C@@H](C)[C@@H](O)[C@@H](O)[C@@H]5O)[C@@H](O)[C@@H]4O)[C@@H](O)[C@@H](O)[C@@H]3O)CC[C@]3(C)C(=CC[C@H]4[C@@]5(C)C[C@@H](O)[C@@H](O)[C@](C)(CO)[C@@H]5CC[C@@]43C)[C@@H]12,-2.7%,1.1%
O=c1cc(CSc2nnnn2-c2ccccc2)[nH]c2[nH]n(-c3ccccc3)c(=O)c12,-7.5%,-15.4%
Cc1ccc(CN(Cc2ccco2)C(=O)c2oc3c(C)c(C)ccc3c2C)cc1,-11.2%,25.1µM*
CN(Cc1ccccc1)S(=O)(=O)c1cc(Br)cc2c1N(C(=O)C1CC1)CC2,-4.1%,-11.4%
O=C(Nc1ccc2oc(-c3ccncc3)nc2c1)c1c(F)c(F)c(F)c(F)c1F,3.5%,10µM*
COCCN1CCn2c(nc3cc(NC(=O)c4cccs4)ccc32)C1,4.9%,3.4%
COc1ccc(Cl)cc1N/C(N)=N/c1nc(CSc2ccc(C)cc2)cc(=O)[nH]1,0.0%,?
O=C(Nc1ccc(Cl)cc1)[C@@H]1[C@@H]2C(=O)N(c3ccc(Cl)cc3)C(=O)[C@@H]2[C@H]2C=CC=NN21,-5.5%,20µM*
c1ccc(C(c2cccc3c2ccc2ccccc23)[C@H](c2ccccc2)c2cccc3c2ccc2ccccc23)cc1 (stereo partly specified),2.0%,3.98µM*
COc1cccc(NC(=O)Cn2c(=O)n(CCC(=O)NCCc3ccc(Cl)cc3)c(=O)c3ccccc32)c1,-3.0%,-9.2%
Cc1ccc2nc(-c3ccccc3)nc(SC(C)C(=O)NCc3cccs3)c2c1 (stereo unspecified),-4.0%,-27.2%
CCC1=C2CC[C@H]3C(=O)N(CC(=O)OC)C(=O)[C@H]3[C@H]2[C@@]2(C)C(=NCCc3c[nH]c4ccccc34)OC(=O)N2C1=O,0.0%,16.7%
COc1ccc(CCNC(=O)c2c(Nc3ccccc3C)sc(C(=O)c3ccccc3)c2N)cc1OC,-2.1%,?
CSc1ccc(CCNC(=O)CCc2c(C)nc3c4cccnc4nn3c2C)cc1,-6.0%,-9.7%
CC1=C(c2ccc(C)c(C)c2)S(=O)(=O)N=C1N1CCC(C(=O)N2CCC(C(N)=O)CC2)CC1,-3.4%,?
O=C(Nc1nnc(CCS(=O)(=O)c2ccc(Br)cc2)s1)c1ccc([N+](=O)[O-])cc1,4.7%,5.01µM*
COc1ccc(/C=C/C(=O)NC(=S)NNC(=O)Cc2cccs2)cc1,0.2%,12.6µM*
Cc1cccc2cc(C#N)c(SCC(=O)NNC(=O)Cc3ccccc3)nc12,4.7%,25.1µM*
COc1ccccc1/C=C\C=N\n1c(C2CCCCC2)n[nH]c1=S,-5.5%,6.31µM*
SMILES,Cruzain Triton,Cruzain inh noDet
O=C(Cc1ccccc1)NCC(=O)OCC(=O)c1ccc(Cl)c([N+](=O)[O-])c1,?,15.8µM*
O=C(Nc1nc2ccc(SC(F)F)cc2s1)c1ccc(NS(=O)(=O)c2ccc(F)c(F)c2)cc1,-1.3%,31.6µM*
CC(=O)OC1CCC2(C)C(=CC=C3C2CCC2(C)C3CCC2C(C)/C=C/C(C)C(C)C)C1(C)C (stereo unspecified),-1.0%,-7.5%
N[C@@H](Cc1cccc([N+](=O)[O-])c1)C(=O)O,-4.1%,9.2%
O=C(NCc1ccc(Cl)cc1)c1ccc2c(c1)NC(=O)C(CS(=O)(=O)Cc1ccccc1Cl)N2 (stereo unspecified),-2.8%,25.1µM*
O=C(Cn1c(=O)c2ccccc2n(CC(=O)Nc2ccccc2F)c1=O)NCCc1ccccc1,0.9%,-15.8%
COCCNC(=O)CCCn1c(SCc2ccccc2C)nc2c(sc3ccccc32)c1=O,2.5%,?
CCOc1ccccc1-n1c(N)c(C(=O)OC)c2nc3ccccc3nc21,-0.8%,2.1%
Cc1cc(C(=O)CSc2nnc(NCc3ccccc3)s2)c(C)n1C,-1.4%,-12.4%
COc1ccc(/C=N/NC(=O)COc2ccccc2-c2ccccc2)cc1,-6.1%,6.6%
O=c1cc(CSc2nnnn2-c2ccccc2)nc2nc[nH]n12,1.0%,-3.1%
Nc1ccc(C(=O)OCC(=O)N2CCc3ccccc3C2)cc1[N+](=O)[O-],-11.6%,31.6µM*
O=C1CC(SCc2nc3ccccc3[nH]2)C(=O)N1c1ccc(F)cc1 (stereo unspecified),-7.2%,?
O=c1[nH]c(CN2CCN(c3ccccc3)CC2)nc2scc(-c3ccccc3)c12,-3.5%,?
O=C(O)CCSC1=NCCN1,-2.0%,-6.1%
Cn1c(=O)c2[nH]c(CCC(=O)O)nc2n(C)c1=O,3.1%,2.9%
CC(=O)c1ccsc1-c1c(C)cc2oc(=O)cc(-c3ccccc3)c2c1C,1.3%,35.5µM*
Cc1ccc(-c2cc(C(=O)Nc3cnn(C45CC6CC(CC(C6)C4)C5)c3)no2)cc1,4.9%,12.6µM*
CC1(C)S[C@@H]2[C@H](C(=O)O)N=C(Cc3ccccc3)N2[C@H]1C(=O)O,2.5%,11.0%
Cc1cccc(C)c1OCC(=O)N/N=C/c1cccn1C,-5.8%,-9.4%
COC(=O)C1=NN(c2ccccc2)C2(S1)SC(C(C)=O)=C(C)N2c1ccccc1 (stereo unspecified),0.4%,1.8%
O=C(NCCc1ccccc1)c1ccc2c(c1)N(Cc1ccccc1Cl)C(=O)c1ccccc1S2,-0.2%,?
CCN1C(=O)c2ccccc2S(=O)(=O)c2ccc(C(=O)NCc3ccc(C)cc3)cc21,-2.4%,5.0%
Nc1ncnc2c1ncn2[C@H]1O[C@@H](CO)[C@@H](O)[C@H]1N,-1.9%,5.3%
Cc1ccc(N2C(=O)CSC23C(=O)N(Cc2ccccc2F)c2ccccc23)cc1F (stereo unspecified),-8.9%,-5.8%
SMILES,Cruzain Triton,Cruzain inh noDet
Cn1c(O)c(N=NC(=O)c2cc(-c3cccs3)nc3ccccc23)c2ccccc21,-1.4%,10µM*
CC(=O)N1c2ccccc2C(=O)C1N1CCN(c2cccc(C(F)(F)F)c2)CC1 (stereo unspecified),-9.4%,-6.3%
CC(C)CC(C(=O)OCC(=O)Nc1ncc(Cl)cc1Cl)N1C(=O)c2ccccc2C1=O (stereo unspecified),-20.6%,?
CC1=C(c2ccc(C)c(C)c2)S(=O)(=O)N=C1N1CCC(C(=O)NCCc2ccc(Cl)cc2)CC1,-10.9%,?
CSc1nnnc2ccccc12,-1.1%,9.7%
O=C1C=CC2=C3c4cc(O)c(O)cc4C[C@@]3(O)COC2=C1,-0.7%,-10.1%
CC(C)(C)c1ccc(O)c(CN(Cc2cc(C(C)(C)C)ccc2O)c2ccccc2)c1,-2.7%,5.1%
CCOc1ccc(-c2nnc(SCC(=O)Nc3cccc(Cl)c3C)o2)cc1,-5.7%,?
COC(=O)c1ccc(C(C(=O)NC2CCCCC2)N(Cc2ccc(F)cc2)C(=O)Cc2cccs2)cc1 (stereo unspecified),-3.6%,16.8%
CCOC(=O)c1c(NC(=O)CN2C(=O)NC3(CCCCCC3)C2=O)sc(C)c1-c1ccc(C)cc1,-4.4%,?
N#Cc1ccccc1Cn1c(=O)n(-c2ccc(F)c(Cl)c2)c(=O)c2sccc21,2.3%,17.0%
COC(=O)C1=C(C)NC(C)=C(C(=O)OCCNCc2ccccc2)C1c1cccc([N+](=O)[O-])c1 (stereo unspecified),-2.3%,6.5%
Cc1nnc(C)n1/N=C/c1ccc(-c2ccccc2)cc1,-1.8%,-4.0%
